From PubChem BioAssay (EPA / NIEHS)
The source made the active and inactive calls. Rule for the calls: active = hit-call score of the fitted dose curve at least 0.9, where 1 is the maximum; inactive = score below 0.9.

Experiment: APR_HepG2_StressKinase_1hr: Apredica 1-hour HepG2 Assay for Stress Kinase (AID 2282906)
Settings: HepG2 stress kinase (phospho-c-Jun) imaging, actives raise or lower the signal
Protocol: APR_HepG2_1hr is a cell-based, multiplexed-readout assay that uses HepG2, a human liver cell line, with measurements taken at 1 hour after chemical dosing in a 384-well plate.APR_HepG2_StressKinase_1hr is one of 10 assay component(s) measured or calculated from the APR_HepG2_1hr assay. It is designed to make measurements of enzyme activity, a form of enzyme reporter, as detected with fluorescence intensity signals by HCS Fluorescent Imaging technology.Data from the assay component APR_HepG2_StressKinase_1hr was analyzed into 1 assay endpoint. This assay endpoint, APR_HepG2_StressKinase_1hr, was analyzed with bidirectional fitting relative to DMSO as the negative control and baseline of activity. Using a type of enzyme reporter, measures of protein for gain or loss-of-signal activity can be used to understand the signaling at the pathway-level as they relate to the gene . Furthermore, this assay endpoint can be referred to as a primary readout, because this assay has produced multiple assay endpoints where this one serves a signaling function. To generalize the intended target to other relatable targets, this assay endpoint is annotated to the cell cycle intended target family, where the subfamily is stress response.
Cells were treated with dimethyl sulfoxide (DMSO) as a solvent control at a final concentration of 0.5% v/v or with compounds in DMSO with a resulting final DMSO concentration of 0.5% v/v. Compound treatment was done at concentrations of 0.39, 0.78, 1.56, 3.12, 6.24, 12.5, 25, 50, 100, and 200 uM in duplicate on each plate. Cells were treated with compounds for 1, 24, or 72 hr. Carbonyl […] m-chloro-phenylhydrazone (CCCP) and taxol were used as positive controls for mitochondrial function and cytoskeletal stability, respectively; DMSO served as the negative control for this experiment. Cells were fixed by the direct addition of 50 uL formaldehyde in Hank's Balanced Salt Solution (HBSS) to a final concentration of 3.7%. After incubation in the fixation medium for 30 min at room temperature (293-298 K), cells were rinsed twice with HBSS and treated with cell permeabilization buffer (16 uL of 0.5% Triton X-100) for 10 min at room temperature (293-298 K) before labeling. For mitochondrial membrane potential and mitochondrial measurements, pre-fixed cells were incubated with 50 uL of MitoTracker Red CMXRos (Invitrogen) at a concentration of 250 nM for 30 min before fixation. In the remaining cases, post-fixed cells were labeled by incubation with a multiplexed mixture of primary antibodies in HBSS for 60 min at room temperature (293-298 K) to detect immunoreactivity of c-Jun (1:500), phospho-histone H3 (1:100), phospho-histone H2A.x (1:200), p53 (1:400), alpha-tubulin (1:200) and Hoechst 33342 (2 ug/mL). Cells were labeled for multiplexed imaging on two separate plates: a) Hoechst 33342, MitoTracker Red, phospho-histone H3, and alpha-tubulin, and b) Hoechst 33342, phospho-histone H2A.x, and c-Jun. A final rinse with HBSS (50 uL) was performed before analysis. The primary and secondary antibodies for the proteins were phospho-histone H3 (rabbit anti-phospho-histone H3 and FITC-donkey anti-rabbit IgG), phospho-histone H2A.x (mouse anti-phospho-histone H2A.x and FITC-donkey anti-mouse IgG), c-Jun (rabbit anti-phospho-c-Jun and Cy3-donkey anti-rabbit IgG), p53 (sheep anti-p53 and Cy5-donkey anti-sheep IgG), alpha-tubulin (mouse anti-alpha-tubulin and Cy5-donkey anti-mouse IgG). These antibodies are available as the CellCiphr HepG2 assay kit (Millipore).Digital images of each well were captured using a Cellomics ArrayScan VTI (Thermo Scientific Cellomics) (0.8 NA objective, 0.63x optical coupler, and XF-93 filter set) at 20x magnification. The images were acquired using the autofocus feature of the ArrayScan instrument, which entails the following steps. First, the camera focuses on channel 1 (Hoechst 33342), where nuclei are identified. Second, a Z offset of 1 um is used for capturing mitochondria (MitoTracker Red). […]
With `C#CCN1C(=O)COc2cc(F)c(N3C(=O)C4=C(CCCC4)C3=O)cc21` the outcome was “inactive”. In the case of `CC(C)OC(=O)Nc1cccc(Cl)c1`, the outcome was “inactive”. In the case of `[2H]C1([2H])[n+]2ccccc2-c2cccc[n+]2C1([2H])[2H]`, the outcome was “inactive”. For `CCOc1nc(NC)nc(NC(=O)NS(=O)(=O)c2ccccc2C(=O)OC)n1`, the outcome was “inactive”. In the case of `N#Cc1c(Cl)c(Cl)c(Cl)c(C#N)c1Cl`, the AC50 was 1.94 µM (active). For `CCC(C)Nc1c([N+](=O)[O-])cc(C(C)(C)C)cc1[N+](=O)[O-]` (stereo not given), the outcome was “inactive”. For `COP(=S)(OC)Oc1ccc([N+](=O)[O-])cc1`, the outcome was “inactive”. With `Cc1cc(C)nc(NC(=O)NS(=O)(=O)c2ccccc2C(=O)OC2COC2)n1` the outcome was “inactive”. In the case of `O=C(NC(=O)c1c(F)cccc1F)Nc1ccc(OC(F)(F)C(F)OC(F)(F)F)c(Cl)c1` (stereo not given), the outcome was “inactive”. For `O=[N+]([O-])c1c(Cl)c(Cl)c(Cl)c(Cl)c1Cl`, the outcome was “inactive”. In the case of `Oc1ccc(Cl)cc1Cc1ccccc1`, the AC50 was 77.4 µM (active). With `ClC1C(Cl)C(Cl)C(Cl)C(Cl)C1Cl` (stereo not given) the outcome was “inactive”. In the case of `CCOCN(C(=O)CCl)c1c(C)cccc1CC`, the outcome was “inactive”. With `CCOC1Oc2ccc(OS(C)(=O)=O)cc2C1(C)C` (stereo not given) the outcome was “inactive”. In the case of `COC(=O)c1ccccc1S(=O)(=O)NC(=O)Nc1nc(C)nc(OC)n1`, the outcome was “inactive”. With `COC(=O)c1ccccc1CS(=O)(=O)NC(=O)Nc1nc(OC)cc(OC)n1` the outcome was “inactive”. For `Cc1[nH]c(=O)n(C(C)(C)C)c(=O)c1Cl`, the outcome was “inactive”. In the case of `CCS(=O)(=O)c1cccnc1S(=O)(=O)NC(=O)Nc1nc(OC)cc(OC)n1`, the outcome was “inactive”. With `COc1nn(CSP(=S)(OC)OC)c(=O)s1` the outcome was “inactive”. With `CNC(=O)/C=C(\C)OP(=O)(OC)OC` the outcome was “inactive”. In the case of `CC1(C)C(C=C(Cl)Cl)C1C(=O)OC(C#N)c1ccc(F)c(Oc2ccccc2)c1` (stereo not given), the outcome was “inactive”. In the case of `O=C(O)CCCOc1ccc(Cl)cc1Cl`, the outcome was “inactive”. For `O=C1c2ccccc2C(=O)N1SC(Cl)(Cl)Cl`, the outcome was “inactive”. In the case of `CCN(CC)C(=O)SCc1ccc(Cl)cc1`, the outcome was “inactive”. In the case of `O=S1OCC2C(CO1)C1(Cl)C(Cl)=C(Cl)C2(Cl)C1(Cl)Cl` (stereo not given), the AC50 was 94.4 µM (active). With `C[C@H]1[C@H](c2ccc(Cl)cc2)SC(=O)N1C(=O)NC1CCCCC1` the outcome was “inactive”. With `O=[N+]([O-])/N=C1\NCCN1Cc1ccc(Cl)nc1` the outcome was “inactive”. With `CC(C)(C)C(O)/C(=C\c1ccc(Cl)cc1Cl)n1cncn1` (stereo not given) the outcome was “inactive”. With `CCCN(CCC)c1c([N+](=O)[O-])cc(C(F)(F)F)cc1[N+](=O)[O-]` the outcome was “inactive”. With `N#CN` the outcome was “inactive”. For `CC(C)N(C(=O)COc1nnc(C(F)(F)F)s1)c1ccc(F)cc1`, the outcome was “inactive”. For `O=S(=O)(O)C(F)(F)C(F)(F)C(F)(F)C(F)(F)C(F)(F)C(F)(F)C(F)(F)C(F)(F)F`, the outcome was “inactive”. In the case of `OCCOc1ccccc1`, the outcome was “inactive”. For `COc1cc(OC)nc(NC(=O)NS(=O)(=O)c2cc(NC=O)ccc2C(=O)N(C)C)n1`, the outcome was “inactive”. With `CC[C@H](C)[C@H]1O[C@]2(C=C[C@@H]1C)C[C@@H]1C[C@@H](C/C=C(\C)[C@@H](O[C@H]3C[C@H](OC)[C@@H](O[C@H]4C[C@H](OC)[C@@H](O)[C@H](C)O4)[C@H](C)O3)[C@@H](C)/C=C/C=C3\CO[C@@H]4[C@H](O)C(C)=C[C@@H](C(=O)O1)[C@]34O)O2` (tested in a mixture with another compound) the AC50 was 22.3 µM (active). For `CCCN(CCOc1c(Cl)cc(Cl)cc1Cl)C(=O)n1ccnc1`, the outcome was “inactive”. For `CCC(C)(NC(=O)c1cc(Cl)c(C)c(Cl)c1)C(=O)CCl` (stereo not given), the AC50 was 37 µM (active). For `CNC(=O)CSP(=S)(OC)OC`, the outcome was “inactive”. For `Clc1ccccc1-c1nnc(-c2ccccc2Cl)nn1`, the outcome was “inactive”. For `COC(=O)c1ccccc1S(=O)(=O)NC(=O)N(C)c1nc(C)nc(OC)n1`, the outcome was “inactive”.
